# Screen size: about 330,000 compounds; about 1,500 (0.45%) were called active. Roughly 6% stayed inconclusive and do not appear here. The sample as a whole holds a higher share of actives than the screen did. A number with no mark means an inactive call. The call rests on the fitted dose curve; tested in A549 cells.
# Test: qHTS for Stage-Specific Inhibitors of Vaccinia Orthopoxvirus: Venus Reporter Primary qHTS; further: nearly all actives have a fitted effect of over 30% in size
# Conditions: Vaccinia virus Venus reporter expression, fluorescence; series mostly up to 36.5 µM; activity change, negative = inhibition: at the top concentration
# On the % scale 0 is the no-effect control and ±100 the full control effect; potency means the concentration at half of the fitted maximal effect.
SMILES,Potency,"activity change, negative = inhibition"
Cc1cn(COC/C=C/c2ccccc2)c(=O)[nH]c1=O,,-11%
CCC(C)(O)C(=O)OC1C(=O)OC2CC3C(C)=CC(=O)C(O)C3(C)C3C4(O)OCC23C1C(C)C4O (stereo unspecified),0.316 µM (active),
C=CC[C@@H](CC(=O)N[C@H](CO)Cc1ccccc1)C(=O)N[C@H](C)COC(=O)[C@@H](CC=C)Cc1ccc(F)cc1,,-16.5%
CCN(CC)c1ncnc2c1ncn2[C@H]1CN(Cc2cccs2)C[C@@H](CO)O1,,-4.26%
Cc1ccc(-c2nn(-c3ccccc3)cc2/C=N/NC(=O)c2ccc3c(c2)OCO3)cc1,,-19.4%
COc1cc(OC)c(/C=C/c2ccnc3ccccc23)c(OC)c1,,-21.1%
CCOc1ccc(S(=O)(=O)Nc2ccc(OC)nc2)cc1,,-12.8%
CC1=C(C(=O)Nc2ccccc2)S(=O)(=O)CCO1,0.794 µM (active),
CC(CCC(=O)O)C1CCC2C3C(O)C[C@@H]4CC(O)CC[C@@]4(C)C3CC[C@@]12C (stereo partly specified),inactive,
C/C(CC1CC(C)(C)OC1=O)=N/Nc1nc(-c2ccccc2)cs1 (stereo unspecified),,-10.7%
COc1ccc(CN(Cc2ccccc2)C(=O)c2ccc(O)cc2)cc1COc1ccc(NC(C)=O)cc1,,-14.1%
S=c1[nH]c(=S)c2n[nH]nc2[nH]1,,-10.3%
CCC(C(=O)NCc1ccccc1)n1c(Cc2cc(F)cc(F)c2)nc2ccccc21 (stereo unspecified),,-13.7%
Cn1c(Nc2cccc(Cl)c2)nc2ccccc21,,-21.5%
OC(CBr)C[n+]1cccc2cc(Br)ccc21 (stereo unspecified),,-19.5%
O=C(Cc1ccc2c(c1)CCCC2)Nc1ccccc1Cl,,-2.79%
Cc1ccccc1-c1csc(C(O)c2cccc(Cl)c2)n1 (stereo unspecified),,-11.5%
CCc1ccc(-c2nn(-c3ccccc3)cc2CSC(=N)N)cc1,11.2 µM (active),
CCCc1ccc(OCc2ccc(C(=O)N/N=C/c3cccc([N+](=O)[O-])c3)o2)c(OC)c1,7.08 µM (active),
O=C(c1cnn2c1NC(=C1CC1)C=C2C(F)F)N1CCc2ccccc2C1,,-21.9%
COc1ccc2c(c1O)-c1cccc3c1[C@@H](C2)N(C)CC3,,-9.77%
COc1ccc(-c2cc3nc(NCCOc4ccccc4)ccn3n2)cc1,,-8.89%

SMILES,Potency,"activity change, negative = inhibition"
CCOC(=O)C1=CC[C@@H](c2ccncc2)N(S(=O)(=O)c2ccc(C)cc2)C1,,-22.6%
O=C1NC(Nc2nc3ccccc3s2)(C(F)(F)F)C(=O)N1C1CCCCC1 (stereo unspecified),10 µM (active),
Cc1cccc(NC(=O)COC(=O)c2ccccc2OCc2cccc(Br)c2)c1,,-15.5%
CC(=O)c1cccc(-c2cnc3c(NC=O)cc(-c4cccc(C(=O)N(C)C)c4)cn23)c1,,-4.87%
COc1c(O)ccc2c1CN1CCc3cc4c(cc3C1C2)OCO4 (stereo unspecified),11.2 µM (active),
O=C(Nc1ccc(Cl)c(C(F)(F)F)c1)C1Cc2c(-c3ccccc3Oc3ccccc3)ccnc2O1 (stereo unspecified),,-1.56%
C/C=C/NNC(=O)Cc1ccc(OC)cc1,10 µM (active),
COc1cc(OC)c2c(-c3cccc(-c4cccc(N)c4)c3)cc(=O)oc2c1,12.6 µM (active),
CC(C)(C)C1CCC(NC(=O)c2cnn3c2NC(=C2CC2)C=C3C(F)F)CC1 (stereo unspecified),,-29.1%
c1ccc(Cc2c(-c3ccco3)nc3c4ccccc4ccn23)cc1,,-0.586%
NC(=S)N/N=C/c1coc2cc(Cl)ccc2c1=O,,-2.91%
COc1ccc(C(O)C(O)(C(=O)OC(C)C)c2ccc(C)cc2)cc1 (stereo unspecified),,-12.4%
Cc1cccc(-n2c(C)cc(/C=N/NC(N)=S)c2C)c1,,-19.7%
Cc1cccc(-c2nnc(SC(C)C(=O)Nc3ccccc3)n2C)c1 (stereo unspecified),,-13.2%
CCOC(=O)C1C(C)C(C(C)(C)C)N(S(=O)(=O)c2ccc(C)cc2)C1c1ccccc1 (stereo unspecified),,-24.5%
S=C(NCc1cccnc1)Nc1ccc(Cl)cc1Cl,,-2.92%
Cc1ccc2nc(-c3ccccc3)c(CC3CCCCC3)n2c1,,-3.43%
Fc1ccc(N2CCN(Cc3ccc4c(c3)OCO4)CC2)cc1,,-5.26%
Cc1cccc(N2CCN(c3ccc(NC(=O)/C=C\C(=O)O)cc3)CC2)c1,,-0.657%
CCn1c(=O)c(=O)[nH]c2c(=O)oc3ccc(S(=O)(=O)Nc4ccc(OC)cc4)cc3c21,,-8.32%
CN(Cc1cn(Cc2ccc(C(F)(F)F)cc2)nn1)C1CN(Cc2cn(Cc3ccc(C(F)(F)F)cc3)nn2)S(=O)(=O)C1 (stereo unspecified),,-28%
CC(C)Oc1c(Br)cc(Br)cc1/C=N/NC(N)=S,5.01 µM (active),

SMILES,Potency,"activity change, negative = inhibition"
CCOC1=C2[C@@H](CN(S(=O)(=O)c3ccc(C)cc3)[C@H]2c2ccccc2F)[C@H]2C(=O)N(Cc3ccccc3)C(=O)[C@H]2C1,,-12.5%
COc1ccc(-c2ccc(C(=O)NCCN3CCOCC3)c3occc23)c(C)c1,,-23.2%
CCOC(=O)[C@]12CCCC=C1N(CCC1=CCCCC1)C(=O)[C@H](CC(=O)N1CCOCC1)C2,,-24.7%
Cc1oc2c(c1C(=O)N1CCOCC1)C(=O)c1ccccc1C2=O,3.16 µM (active),
C=CCC[C@H](CCCCC)OC(=O)/C=C/[C@H](O)[C@@H](O)C[C@@H](O)CC=C,,-17.3%
Brc1cccc[n+]1Cc1cccc(C[n+]2ccccc2Br)c1,,-8.21%
CCCCCc1c(-c2ccc(OC)c(OC)c2)ncn1CCc1ccccc1OC,,-25.2%
COC(=O)c1ccc(NC(=O)CSc2nnc(CNc3ccc(OC)cc3)n2C)cc1,12.6 µM (active),
CCOc1ccc(NC(=O)CSc2nnc3c(n2)[nH]c2ccc(S(=O)(=O)N4CCOCC4)cc23)cc1,,-23.5%
O=S1(=O)CC(N2CCN(Cc3ccccc3F)CC2)CN1Cc1cn(Cc2cccc(C(F)(F)F)c2)nn1 (stereo unspecified),,-5.88%
CN(C)C(=O)c1coc2nc3ccccc3nc12,,31.2%
C#CCOCCOCCOCCNc1nc(N2CCN(C(=O)Cn3cc(CCO)nn3)CC2)nc(N2CCN(C(=O)Cn3cc(CCCN=C(N)N)nn3)CC2)n1,,-1.69%
COc1ccc(OC)c(NC(=O)C2(C)CCN2C(=O)Cc2ccccc2)c1 (stereo unspecified),,-2.79%
COc1ccc(S(=O)(=O)N[C@@H]2C=C[C@@H](CC(=O)N3CCc4ccccc4C3)O[C@@H]2CO)cc1,,-15.7%
COc1ccc(Br)c(Cn2c(C)c(C(=O)NCc3cccs3)sc2=O)c1,,-4.37%
CN(C)c1ccc(/C=C/c2sc3ccccc3[n+]2C)cc1,,66.9%
CCOC(=O)[C@]12CCC=C1N(CCC1=CCCCC1)C(=O)[C@H](CC(=O)NCc1ccc(C)o1)C2,,-2.7%
COc1ccc(NC(=O)CN(C)CC(=O)Nc2cccc(C(F)(F)F)c2)cc1,,-12.9%
O=C(CSc1nc2ccccc2[nH]1)Nc1nc(-c2ccccc2)c(-c2ccccc2)o1,,-7.22%
COC(=O)c1ccc(NC(=O)CSc2nnc(C3CC3)n2C)cc1,,-11.9%
COC(=O)C1CCCCN1Cc1ccc2c(c1)CN(Cc1cc(OC)c3c(c1)OCO3)CCO2 (stereo unspecified),,-4.65%
CN(C)c1ccc(/C=C/C=C/c2ccnc3ccccc23)cc1,,128%

# — PubChem BioAssay AID720580 (National Center for Advancing Translational Sciences (NCATS), 2013)
